Bioassay records: PubChem, The Scripps Research Institute Molecular Screening Center
MITF inh: blocks human microphthalmia-associated transcription factor. O75030. hit rate 0.91% among 650,000. inhibition, % at 2.6 µM. AlphaScreen MITF homodimerization, bead proximity signal; in the data active = inhibition above about 50%;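 note: 0% = vehicle wells with protein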
GPR151 ag: activates the human receptor GPR151 | PathHunter beta-arrestin GPR151 cells, luminescence | activation, % at 11.2 µM | hit rate 1% among 650,000 | AID 1508602; in the data active = activation above about 4.9%;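 note: 0% = median of compound wells and 100% = cells with positive control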
FBW7 act: activators of human E3 ligase FBW7; AlphaScreen FBW7–phospho-cyclin E peptide binding, activator screen; normalized activity (activation), % at 26.1 µM; hit rate 0.13% among 650,000; in the data active = normalized activity above about 1.9%;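 note: purified mutant Fbw7 with reduced substrate affinity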
TEAD-YAP inh: TEAD-YAP interaction inhibition. HEK-TIYL cells, TEAD-Gal4/YAP UAS-luciferase luminescence. inhibition, % at 9.12 µM. hit rate 1.4% among 640,000. AID 1259422; in the data active = inhibition above about 32%;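 note: 0% = median of test compound wells and 100% = reference inhibitor wells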
GPR151 confirm: confirmation of human GPR151 activators; shares compounds with GPR151 ag; GPR151 PathHunter beta-arrestin cells, luminescence, 90 min; % of EA-reagent control over plate median; activation, % at 11.2 µM; 6,700 tested, under 10 active; AID 1508609;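 active = mean percent activation across replicates above the confirmation screen cutoff of 4.91%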
GPR119 counter: activates human GPR119 in a GPR151 counter-screen. shares compounds with GPR151 ag. GPR119 PathHunter beta-arrestin cells, luminescence, 90 min; 0 = compound-well median, 100 = enzyme-acceptor control. activation, % at 11.2 µM. hit rate 0.3% among 6,700. AID 1508611;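 active = mean percent activation in the counterscreen above 29.09%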;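 note: counterscreen on off-target GPR119 to flag nonselective hits from the GPR151 activator screen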
Target sequence (Q8TDV5 whole entry, looked up): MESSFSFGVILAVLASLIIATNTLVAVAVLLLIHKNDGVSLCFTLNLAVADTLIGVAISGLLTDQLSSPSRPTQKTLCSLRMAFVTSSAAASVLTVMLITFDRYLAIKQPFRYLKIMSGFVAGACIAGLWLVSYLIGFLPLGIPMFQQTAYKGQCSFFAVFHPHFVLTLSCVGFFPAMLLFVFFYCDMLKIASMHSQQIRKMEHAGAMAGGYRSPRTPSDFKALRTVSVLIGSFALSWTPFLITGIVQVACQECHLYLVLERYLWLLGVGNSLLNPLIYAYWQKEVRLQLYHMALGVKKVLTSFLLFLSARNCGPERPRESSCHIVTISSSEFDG
Numbers without * were called inactive; ! = repeats disagree. Hits are enriched below; roughly 3.5% of the tested compounds scored in any of these assays.

What do the screens show for `CCn1c(=NC(=O)c2ccco2)sc2cc3c(cc21)OCCO3`?
MITF inh: 3.3; GPR151 ag: 5.7*; FBW7 act: 1.0; TEAD-YAP inh: -31.9; GPR151 confirm: -1.1; GPR119 counter: -7.8

Results for Cn1ncc2c(NCCc3ccc(Cl)cc3Cl)ncnc21 ?
MITF inh: 1.3; GPR151 ag: 5.0*; FBW7 act: 0.1; TEAD-YAP inh: 28.1; GPR151 confirm: 3.0; GPR119 counter: 34.7*

How did CCOc1ccc(N(CC(=O)N2CCCCC2)S(=O)(=O)c2ccc(C)cc2)cc1 do in these assays?
MITF inh: -0.9; GPR151 ag: -1.7; FBW7 act: -0.2; TEAD-YAP inh: -0.9

What do the screens show for `Cc1nn(Cc2ccccc2Cl)c(Cl)c1/C=C/C(=O)OCC#N`?
MITF inh: 3.3; GPR151 ag: 10.3*; FBW7 act: -0.1; TEAD-YAP inh: -22.8; GPR151 confirm: -0.5; GPR119 counter: 1.4

What do the screens show for `CC(=O)Nc1ccc(S(=O)(=O)NC(C)(C)C)cc1`?
MITF inh: -7.4; GPR151 ag: 0.1; FBW7 act: -0.1; TEAD-YAP inh: -2.9

Results for CC(=O)c1ccc(-c2ccc(/C=C(\C#N)C(N)=S)o2)cc1 ?
MITF inh: -11.9; GPR151 ag: 0.3; FBW7 act: -0.1; TEAD-YAP inh: -0.3

What do the screens show for `C/C(=N\Nc1ccc([N+](=O)[O-])cc1[N+](=O)[O-])c1cc2cc(Br)ccc2oc1=O`?
MITF inh: -4.4; GPR151 ag: -1.4; FBW7 act: 0.3; TEAD-YAP inh: -10.5

How did CC(=O)Nc1sc2c(c1C(N)=O)CCN(C(C)=O)C2 do in these assays?
MITF inh: 14.9; GPR151 ag: 0.8; FBW7 act: 0.2; TEAD-YAP inh: 3.5

Results for O=C(COc1ccc(Cl)cc1Cl)Nc1cc(-c2ccccc2)nn1CCO ?
MITF inh: 4.2; GPR151 ag: 5.9*; FBW7 act: 0.2; TEAD-YAP inh: 4.1; GPR151 confirm: -0.4; GPR119 counter: 10.4

Results for COC(=O)c1ccc(-n2nnnc2SCC(=O)N2CCOCC2)cc1 ?
MITF inh: 3.0; GPR151 ag: 4.9*; FBW7 act: -0.1; TEAD-YAP inh: -4.8; GPR151 confirm: 1.1; GPR119 counter: 20.9

Results for CC(C)(C)c1ccccc1Nc1ncnc2sccc12 ?
MITF inh: -7.5; GPR151 ag: 0.6; FBW7 act: -0.3; TEAD-YAP inh: 1.9

How did COc1ccc2c(-c3ccccc3)cc3nnnn3c2c1 do in these assays?
MITF inh: 6.7; GPR151 ag: 5.3*; FBW7 act: -0.1; TEAD-YAP inh: -3.7; GPR151 confirm: -0.1; GPR119 counter: -6.7

What do the screens show for `CCCCOC(=S)SCc1ccc(Cl)s1`?
MITF inh: 3.6; GPR151 ag: 6.4*; FBW7 act: -0.1; TEAD-YAP inh: 3.0; GPR151 confirm: -0.1; GPR119 counter: -3.3

How did COCCN1CCN(Cc2nc(-c3ccccn3)no2)CC1 do in these assays?
MITF inh: 11.1; GPR151 ag: -0.4; FBW7 act: 0.0; TEAD-YAP inh: -6.2

How did COCc1cc(C)nc2oc(C(=O)c3ccccc3)c(N)c12 do in these assays?
MITF inh: -6.4; GPR151 ag: 5.7*; FBW7 act: 0.2; TEAD-YAP inh: 6.2; GPR151 confirm: -0.8; GPR119 counter: -10.9

How did Cc1ccc(NC(=O)c2cccc(F)c2)c([N+](=O)[O-])c1 do in these assays?
MITF inh: -3.2; GPR151 ag: 8.7*; FBW7 act: -0.1; TEAD-YAP inh: -27.7; GPR151 confirm: -0.9; GPR119 counter: -14.6

How did COc1cc(/C=C2/N=C(c3ccc(-c4ccccc4)cc3)OC2=O)cc(OC)c1OC do in these assays?
MITF inh: -3.8; GPR151 ag: 0.0; FBW7 act: 0.0; TEAD-YAP inh: -1.9

How did COc1cccc(CC(C2CCN(Cc3ccccn3)CC2)N(C)C(=O)c2ccco2)c1 (stereo not given) do in these assays?
MITF inh: 11.3; GPR151 ag: 0.1; FBW7 act: 0.0; TEAD-YAP inh: -8.6

How did CCN(CCO)c1ccc(NC2=C(NC(C)=O)C(=O)c3ccccc3C2=O)cc1 do in these assays?
MITF inh: 7.8; GPR151 ag: 5.1*; FBW7 act: 0.1; TEAD-YAP inh: 61.5*; GPR151 confirm: 0.1; GPR119 counter: 12.4

What do the screens show for `CC1(C)C2CC[C@]3(C)C(C(=O)C=C4[C@@H]5C[C@@](C)(C(=O)O)CC[C@]5(C)CC[C@]43C)[C@@]2(C)CC[C@@H]1OC(=O)CCC(=O)O` (stereo not given in full)?
MITF inh: 10.2; GPR151 ag: 5.2*!; FBW7 act: 0.0; TEAD-YAP inh: 0.4; GPR151 confirm: 0.7; GPR119 counter: 4.9

Results for CCN(CC)C(=O)CSc1nnc(-c2ccco2)n1CCCOC ?
MITF inh: 10.9; GPR151 ag: 0.2; FBW7 act: 0.2; TEAD-YAP inh: 2.4

How did N#C/C(=C\C=C\c1ccccc1[N+](=O)[O-])C(=O)Nc1ccccc1 do in these assays?
MITF inh: -3.7; GPR151 ag: -0.8; FBW7 act: -0.1; TEAD-YAP inh: -3.3

What do the screens show for `Cn1c(SCc2ccccc2C#N)nnc1-c1ccccc1O`?
MITF inh: -1.4; GPR151 ag: -0.1; FBW7 act: 0.0; TEAD-YAP inh: -15.7

What do the screens show for `COc1cccc(NC(=O)CSc2nc3ccc(OC)cc3cc2C#N)c1`?
MITF inh: 8.2; GPR151 ag: 5.1*; FBW7 act: 0.2; TEAD-YAP inh: -2.3; GPR151 confirm: 0.8; GPR119 counter: 12.3

Results for CO[C@@H]1COC(=O)[C@H](COCc2ccccc2)NC(=O)C/C=C/[C@@H](C)[C@H](OC)COC(=O)[C@H](C)NC(=O)C/C=C/C1C (stereo not given in full) ?
MITF inh: 22.6; GPR151 ag: 4.9*; FBW7 act: -0.1; GPR151 confirm: -0.2; GPR119 counter: 13.2

Results for Brc1c(OCc2nc(-c3cccnc3)no2)ccc2ccccc12 ?
MITF inh: -7.0; GPR151 ag: 7.1*; FBW7 act: -0.3; TEAD-YAP inh: -10.0; GPR151 confirm: 0.8; GPR119 counter: 9.3

Results for O=C(CSc1nnc(-c2cccnc2)o1)Nc1nc(-c2ccccc2)cs1 ?
MITF inh: 9.9; GPR151 ag: 7.5*; FBW7 act: -0.1; TEAD-YAP inh: 3.0; GPR151 confirm: -0.5; GPR119 counter: -1.9

How did CC(C)(C)C1=NN(CCC(=O)O)C(=O)c2cc3ccccc3n2C1 do in these assays?
MITF inh: -2.1; GPR151 ag: 7.7*; FBW7 act: 0.0; TEAD-YAP inh: 0.1; GPR151 confirm: -0.1; GPR119 counter: 9.6

What do the screens show for `COc1ccc(-c2n[nH]c3c2C(c2ccc(F)cc2)NC3=O)cc1` (stereo not given)?
MITF inh: 4.2; GPR151 ag: 1.8; FBW7 act: -0.1; TEAD-YAP inh: 14.3
